{"source": "the supplement of paper PMC10338343", "note": "± gives the standard deviation.", "data": [{"system": "MILI (PIWIL2) piRISC loaded with piRNA #1 (26 nt)", "assay": "pre-steady-state target cleavage rate (min^-1); guide: piRNA #1 5'p-UGAGGUAGUAGGUUGUAUAGUAUCCA; higher = faster piRNA-guided slicing of the target", "conditions": "auxiliary factor: 500 nM mouse GTSF1", "how_it_was_run": "(§1)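 A burst-and-steady-state fit was used to obtain the pre-steady-state cleavage rate. The input data were sequencing reads of uncleaved targets, normalised to depth and to weakly complementary targets, from a […] transcribed, DNA-blocked target RNA library mixed with 1 nM active affinity-purified piRISC holding one synthetic guide, with or without 500 nM GTSF1 partner protein, in HEPES–potassium acetate buffer at 33 °C for 0–8 or 0–960 min. Three trials were pooled and k3 was capped at 0.0001 min^-1.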", "values": [{"sequence": "GGAGACGAUUCUAUUCAACCUACUACCUCA", "pre-steady-state target cleavage rate": "0.231 ± 0.014"}, {"sequence": "GGAGUGGAUACUAUACAACGUACUACCUGA", "pre-steady-state target cleavage rate": "0.0131 ± 0.0034"}, {"sequence": "GGAGACGAUACUAUACAUCCUACUACCUGA", "pre-steady-state target cleavage rate": "0.237 ± 0.031"}, {"sequence": "GGAGAGCAUACUAUACAAGCUACUACCUCA", "pre-steady-state target cleavage rate": "0.22 ± 0.015"}, {"sequence": "GGAGUGGAUACUAUACAUGCUACUACCUCA", "pre-steady-state target cleavage rate": "0.109 ± 0.0081"}, {"sequence": "GGAGUGGAUACUAUACAACCUACAACCUCA", "pre-steady-state target cleavage rate": "0.0801 ± 0.011"}, {"sequence": "GGAGAGGAUACUAUACAACGUACUACCUGA", "pre-steady-state target cleavage rate": "0.0116 ± 0.0027"}, {"sequence": "GGAGACGAUACUAUACAACCUACUACAUCA", "pre-steady-state target cleavage rate": "0.0978 ± 0.015"}, {"sequence": "GGAGAGGUUACUAUACAACCAACUACCUCA", "pre-steady-state target cleavage rate": "0.00725 ± 0.0016"}, {"sequence": "GGAGACGAUACUAUACAACCACUACCUCA", "pre-steady-state target cleavage rate": "0.00914 ± 0.0038"}, {"sequence": "GGAGACCUAACUAUACAACCUACAUCCUCA", "pre-steady-state target cleavage rate": "0.0364 ± 0.013"}, {"sequence": "GGAGACCAAACUAUACAACGUACUACCUCA", "pre-steady-state target cleavage rate": "0.0124 ± 0.0071"}, {"sequence": "GGAGAGGAUACUAUACAACCUACUCCCUCA", "pre-steady-state target cleavage rate": "0.0191 ± 0.006"}, {"sequence": "GGAGAGGAUACAAUACUACCUACUACCUCA", "pre-steady-state target cleavage rate": "0.154 ± 0.013"}, {"sequence": "GGAGACCAUACUAUGACAACCUACUACCUCA", "pre-steady-state target cleavage rate": "0.165 ± 0.017"}, {"sequence": "GGAGACGAUACUAUACAACCUACUGCCUCA", "pre-steady-state target cleavage rate": "0.11 ± 0.015"}, {"sequence": "GGAGAGGAUACUAUACAACCUACAACCUCA", "pre-steady-state target cleavage rate": "0.111 ± 0.015"}, {"sequence": "GGAGUGGAUACUAUUCUACCUACUACCUCA", "pre-steady-state target cleavage rate": "0.19 ± 0.011"}, {"sequence": "GGAGAGGGAUACUAUACAACCUACUACCUCA", "pre-steady-state target cleavage rate": "0.237 ± 0.015"}, {"sequence": "GGAGACCUUACUAUACAUCCUACUACCUCA", "pre-steady-state target cleavage rate": "0.292 ± 0.024"}, {"sequence": "GGAGACCAUACUAUACAACCUACAUCCUCA", "pre-steady-state target cleavage rate": "0.1 ± 0.014"}, {"sequence": "GGAGACCAUACUAUACAACCUAUUACCUCA", "pre-steady-state target cleavage rate": "0.234 ± 0.019"}, {"sequence": "GGAGUGGAUACUAUACUACCUUCUACCUCA", "pre-steady-state target cleavage rate": "0.0207 ± 0.0034"}, {"sequence": "GGAGAGGAUACUUUACAACCUACUUCCUCA", "pre-steady-state target cleavage rate": "0.00524 ± 0.0027"}, {"sequence": "GGAGAGGAUAGUAUACAACCUACUACCUGA", "pre-steady-state target cleavage rate": "0.0327 ± 0.0082"}, {"sequence": "GGAGACCUUACUAUUCAACCUACUACCUCA", "pre-steady-state target cleavage rate": "0.15 ± 0.012"}, {"sequence": "GGAGUGGAUUCUAUACAACCUUCUACCUCA", "pre-steady-state target cleavage rate": "0.00777 ± 0.0028"}, {"sequence": "GGAGACCAUACUAUACAACCUACUACCUGCA", "pre-steady-state target cleavage rate": "0.213 ± 0.023"}, {"sequence": "GGAGAGGAUACUAUACACCCUACUACCUCA", "pre-steady-state target cleavage rate": "0.122 ± 0.015"}, {"sequence": "GGAGUGGAUUACUAUACAACCUACUACCUCA", "pre-steady-state target cleavage rate": "0.154 ± 0.0078"}, {"sequence": "GGAGUGGAUACUAUACAACCGACUACCUCA", "pre-steady-state target cleavage rate": "0.00279 ± 0.0026"}, {"sequence": "GGAGACGAUACUAUACCAACCUACUACCUCA", "pre-steady-state target cleavage rate": "0.0605 ± 0.013"}, {"sequence": "GGAGACCUAACUACACAACCUACUACCUCA", "pre-steady-state target cleavage rate": "0.166 ± 0.039"}, {"sequence": "GGAGAGGAUAAUAUACAACCUACUACCUCA", "pre-steady-state target cleavage rate": "0.135 ± 0.01"}, {"sequence": "GGAGAGGAUACUAAACAAGCUACUACCUCA", "pre-steady-state target cleavage rate": "0.165 ± 0.014"}, {"sequence": "GGAGACGAUACUAUACAACCUAGCUACCUCA", "pre-steady-state target cleavage rate": "0.0598 ± 0.0083"}, {"sequence": "GGAGACCUAUCUAUACAACCUACUACCUCA [g2:g20:cont:t1A]", "pre-steady-state target cleavage rate": "0.11 ± 0.018"}, {"sequence": "GGAGUGGAUACUAUACAACGUACUAGCUCA", "pre-steady-state target cleavage rate": "0.0104 ± 0.0027"}, {"sequence": "GGAGACGAUACUAAACAAGCUACUACCUCA", "pre-steady-state target cleavage rate": "0.268 ± 0.016"}, {"sequence": "GGAGACCAUACUAUGCAACCUACUACCUCA", "pre-steady-state target cleavage rate": "0.174 ± 0.019"}]}, {"system": "EfPiwi piRISC loaded with piRNA #1 (26 nt)", "assay": "pre-steady-state target cleavage rate (min^-1); auxiliary factor: 500 nM Ephydatia muelleri Gtsf1; guide: piRNA #1 5'p-UGAGGUAGUAGGUUGUAUAGUAUCCA; MIWI and MILI are mouse PIWI proteins and EfPiwi is from a freshwater sponge; tags in brackets are library labels; higher = faster piRNA-guided slicing of the target", "conditions": "not given", "how_it_was_run": "as §1", "values": [{"sequence": "GGAGACGAUUCUAUUCAACCUACUACCUCA", "pre-steady-state target cleavage rate": "0.00706 ± 0.0046"}, {"sequence": "GGAGUGGAUACUAUACAACGUACUACCUGA", "pre-steady-state target cleavage rate": "0.00457 ± 0.0015"}, {"sequence": "GGAGACGAUACUAUACAUCCUACUACCUGA", "pre-steady-state target cleavage rate": "0.00464 ± 0.0014"}, {"sequence": "GGAGAGCAUACUAUACAAGCUACUACCUCA", "pre-steady-state target cleavage rate": "0.00318 ± 0.0023"}, {"sequence": "GGAGUGGAUACUAUACAUGCUACUACCUCA", "pre-steady-state target cleavage rate": "0.00896 ± 0.0037"}, {"sequence": "GGAGUGGAUACUAUACAACCUACAACCUCA", "pre-steady-state target cleavage rate": "0.00468 ± 0.0018"}, {"sequence": "GGAGAGGAUACUAUACAACGUACUACCUGA", "pre-steady-state target cleavage rate": "0.00359 ± 0.0014"}, {"sequence": "GGAGACGAUACUAUACAACCUACUACAUCA", "pre-steady-state target cleavage rate": "0.0059 ± 0.0024"}, {"sequence": "GGAGAGGUUACUAUACAACCAACUACCUCA", "pre-steady-state target cleavage rate": "0.00401 ± 0.002"}, {"sequence": "GGAGACGAUACUAUACAACCACUACCUCA", "pre-steady-state target cleavage rate": "0.00795 ± 0.0036"}, {"sequence": "GGAGACCUAACUAUACAACCUACAUCCUCA", "pre-steady-state target cleavage rate": "0.00597 ± 0.0051"}, {"sequence": "GGAGACCAAACUAUACAACGUACUACCUCA", "pre-steady-state target cleavage rate": "0.00528 ± 0.0034"}, {"sequence": "GGAGAGGAUACUAUACAACCUACUCCCUCA", "pre-steady-state target cleavage rate": "0.00429 ± 0.0017"}, {"sequence": "GGAGAGGAUACAAUACUACCUACUACCUCA", "pre-steady-state target cleavage rate": "0.00424 ± 0.0028"}, {"sequence": "GGAGACCAUACUAUGACAACCUACUACCUCA", "pre-steady-state target cleavage rate": "0.00762 ± 0.0033"}, {"sequence": "GGAGACGAUACUAUACAACCUACUGCCUCA", "pre-steady-state target cleavage rate": "0.00691 ± 0.0024"}, {"sequence": "GGAGAGGAUACUAUACAACCUACAACCUCA", "pre-steady-state target cleavage rate": "0.00428 ± 0.0019"}, {"sequence": "GGAGUGGAUACUAUUCUACCUACUACCUCA", "pre-steady-state target cleavage rate": "0.00571 ± 0.0035"}, {"sequence": "GGAGAGGGAUACUAUACAACCUACUACCUCA", "pre-steady-state target cleavage rate": "0.0946 ± 0.037"}, {"sequence": "GGAGACCUUACUAUACAUCCUACUACCUCA", "pre-steady-state target cleavage rate": "0.00607 ± 0.0029"}, {"sequence": "GGAGACCAUACUAUACAACCUACAUCCUCA", "pre-steady-state target cleavage rate": "0.00325 ± 0.0028"}, {"sequence": "GGAGACCAUACUAUACAACCUAUUACCUCA", "pre-steady-state target cleavage rate": "0.0186 ± 0.0067"}, {"sequence": "GGAGUGGAUACUAUACUACCUUCUACCUCA", "pre-steady-state target cleavage rate": "0.00331 ± 0.0022"}, {"sequence": "GGAGAGGAUACUUUACAACCUACUUCCUCA", "pre-steady-state target cleavage rate": "0.00239 ± 0.0024"}, {"sequence": "GGAGAGGAUAGUAUACAACCUACUACCUGA", "pre-steady-state target cleavage rate": "0.00298 ± 0.0022"}, {"sequence": "GGAGACCUUACUAUUCAACCUACUACCUCA", "pre-steady-state target cleavage rate": "0.00413 ± 0.0039"}, {"sequence": "GGAGUGGAUUCUAUACAACCUUCUACCUCA", "pre-steady-state target cleavage rate": "0.00415 ± 0.0028"}, {"sequence": "GGAGACCAUACUAUACAACCUACUACCUGCA", "pre-steady-state target cleavage rate": "0.00318 ± 0.002"}, {"sequence": "GGAGAGGAUACUAUACACCCUACUACCUCA", "pre-steady-state target cleavage rate": "0.0114 ± 0.0053"}, {"sequence": "GGAGUGGAUUACUAUACAACCUACUACCUCA", "pre-steady-state target cleavage rate": "0.00938 ± 0.0037"}, {"sequence": "GGAGUGGAUACUAUACAACCGACUACCUCA", "pre-steady-state target cleavage rate": "0.00469 ± 0.0016"}, {"sequence": "GGAGACGAUACUAUACCAACCUACUACCUCA", "pre-steady-state target cleavage rate": "0.0123 ± 0.0043"}, {"sequence": "GGAGACCUAACUACACAACCUACUACCUCA", "pre-steady-state target cleavage rate": "0.00487 ± 0.0033"}, {"sequence": "GGAGAGGAUAAUAUACAACCUACUACCUCA", "pre-steady-state target cleavage rate": "0.00772 ± 0.0036"}, {"sequence": "GGAGAGGAUACUAAACAAGCUACUACCUCA", "pre-steady-state target cleavage rate": "0.00412 ± 0.0017"}, {"sequence": "GGAGACGAUACUAUACAACCUAGCUACCUCA", "pre-steady-state target cleavage rate": "0.00543 ± 0.0023"}, {"sequence": "GGAGACCUAUCUAUACAACCUACUACCUCA [g2:g20:cont:t1A]", "pre-steady-state target cleavage rate": "0.0119 ± 0.0046"}, {"sequence": "GGAGUGGAUACUAUACAACGUACUAGCUCA", "pre-steady-state target cleavage rate": "0.00412 ± 0.0023"}, {"sequence": "GGAGACGAUACUAAACAAGCUACUACCUCA", "pre-steady-state target cleavage rate": "0.00331 ± 0.0031"}, {"sequence": "GGAGACCAUACUAUGCAACCUACUACCUCA", "pre-steady-state target cleavage rate": "0.0164 ± 0.0068"}]}]}
